Sampled rows, rich in hits. Any-hit rate of the full collection: about 4.3%.
uPA generation – qHTS for Inhibitors of Cell Surface uPA Generation. cell surface uPA generation assay, qHTS. 0.31% of 330,000 active. Potency, µM (series often up to 38.3 µM), without a hit: top-dose activity change, negative = inhibition, hits mostly inhibitors; active means well fitted inhibition curve with a large enough effect; inconclusive means small, poorly fitted or top-dose-only effect; inactive means no such curve, though single readings can be large or run the other way; tested in mouse RAW 264.7 cells; further: potency means the concentration at half of the fitted maximal effect; on the % scale 0 is the no-effect control and ±100 the full control effect; nearly all actives have a fitted effect of over 55% in size
SW480 rereplic – A quantitative high throughput screen for small molecules that induce DNA re-replication in SW480 colon adenocarcinoma cells | SW480 DNA re-replication, Hoechst DNA content imaging, 48 h | Potency, µM (top dose mostly 46.1 µM), for inactives: at the highest dose re-replication activation, usual class: activators | 1.8% of 340,000 active | AID 624297, 2012; further: potency means the concentration at half of the fitted maximal effect; % of control where 0% means no effect; nearly all actives have a fitted effect of over 55% in size
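250 cells/well; 23 nL cpd via pin tool; 48 hr, 37 C, 5% CO2; Hoechst 40 min; imager read of total nuclear intensity, ex 405/em 500-530 nm.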
MCF10A rerep – A quantitative high throughput screen for small molecules that induce DNA re-replication in MCF 10a normal breast cells | 2.9% of 350,000 active | Potency, µM (doses to about 46.1 µM), for the others: at the top dose activity, positive = re-replication, actives largely listed as activators | MCF 10A DNA re-replication, Hoechst nuclear intensity, 48 h; further: potency means the concentration at half of the fitted maximal effect; % of control where 0% means no effect; nearly all actives have a fitted effect of over 50% in size
Giardia kill – Small Molecules that selectively kill Giardia lamblia: qHTS; Giardia lamblia trophozoite viability; AID 540267, 2011; 0.15% of 340,000 active; activity change, % at 7.66 µM, hits read low; in the data active means activity change below about -80%; inconclusive means between about -30% and that limit;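 further: parasites exposed to compound for two days anaerobically before the ATP read; on the % scale 0 is the no-effect control and ±100 the full control effect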
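Luminescence from cellular ATP indicates surviving trophozoites (100 cells/well) following 48 hrs anaerobic compound treatment at 37 deg C; signal develops 15-30 min at room temperature.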
* = called active by the depositor; ? = inconclusive; . = no result given; [ ] = remark or other dose. Unless noted, the call rests on the fitted dose curve; in most records, active means well fitted activation curve with a large enough effect; inconclusive means small, poorly fitted or top-dose-only effect; inactive means no such curve, though single readings can be large or run the other way.

SMILES	uPA generation	SW480 rereplic	MCF10A rerep	Giardia kill
O=C(CN1C(=O)NC2(CCCC2)C1=O)N1CCN(S(=O)(=O)c2ccc(Cl)c(C(F)(F)F)c2)CC1	1%	3%	6%	-18
COC(=O)CN1C(=S)N(Cc2ccccc2)C(=O)C1CC(=O)Nc1ccc(Br)cc1 (configuration not stated)	6%	?	18µM*	-6
Cc1ccc(C(=O)N/N=C(/CC(=O)c2cccs2)C(F)(F)F)cc1	2%	-3%	18µM*	8
CC(=O)N1CCN(C(=O)c2cc3c(s2)CCC(C)C3)CC1 (configuration not stated)	-8%	-6%	2%	-6
CC(NC(=O)CSc1n[nH]c(N)n1)c1ccccc1 (configuration not stated)	5%	-10%	-4%	1
CN(C)CC(C(=O)c1ccccc1)c1ccccc1 (configuration not stated)	-6%	25%	2.6µM*	?
CCOC(=O)c1sc(NC(=O)CC(C)c2ccccc2)nc1C (configuration not stated)	-13%	?	27%	-23
CN(CCc1ccccc1)C(=O)c1ccc(NC(=O)Cc2ccc(NC(=O)C3CCCN(C(=O)C4CCCC4)C3)cc2)cc1 (configuration not stated)	-13%	7%[9.22 µM]	-54%	-16
COc1ccc2c(c1OC)c(=O)n1c3ccc(OC(C)C(=O)NCCCN4CCOCC4)cc3c3ccnc2c31 (configuration not stated)	2%	18µM*	5.8µM*	4
Cn1cnc([N+](=O)[O-])c1Sc1nc(N)nc2c1ncn2C1OC(CO)C(O)C1O (configuration not stated)	-8%	5.8µM*	2.1µM*	-10
COc1ccc(/C=C/c2ccc3c(Br)ccc(O)c3n2)cc1	-4%	?	23µM*	1
COc1ccc(CNS(=O)(=O)CCNC(=O)c2cccc(OC)c2)cc1	7%	-3%	3%	13
c1cc2c(cc1-c1[nH]ncc1CN1C[C@H]3CC[C@H]1C3)OCO2	6%	5.8µM*	17%	8
O=C(Cn1cnc2c(oc3nc4c(cc32)CCCC4)c1=O)Nc1ccccc1	6%	?	?	21
O=C(O)CCn1cc(/C=C\C(=O)c2ccc(Cl)cc2)c(-c2cccc(Br)c2)n1	-5%	-3%	12µM*	-11
C=CCOC(=O)C1=C(C)NC(=S)NC1/C=C/c1ccccc1 (configuration not stated)	.	15µM*	-5%	-7
CCN(CC(=O)Nc1c(F)cccc1F)C(=O)c1ccc(OCC(=O)N2CCOCC2)c(OC)c1	1%	-132%	-10%	-17
N#CC(C#N)=C1C=CC=CN1/C(=C\c1ccccc1Cl)C(=O)c1ccccc1	-11%	9.2µM*	6.5µM*	14
CCN(CC)CCC(c1ccc(N(C)C)cc1)c1c(OC)cc(OC)c2c1OC(=O)CC2c1ccc(OC)cc1 (configuration not stated)	.	.	.	-6
CSc1ccc(S(=O)(=O)NC2CCCCCC2)cc1	-3%	-4%	9.2µM*	-9
O=C(N/N=C/c1ccccn1)c1cc(Br)ccc1O	0%	4.1µM*	?	?
O=C(Nc1ccc(S(=O)(=O)NC2=NCCCCC2)cc1)c1ccc([N+](=O)[O-])s1	10µM*	13µM*	?	-13
Cc1cccc2c3c([nH]c12)C(=O)CC(C)(C)S3	.	1%	4%	-15
COc1ccc(NC(=O)Cn2cc(S(=O)(=O)N3CCN(c4ccccc4F)CC3)c3ccccc3c2=O)cc1Cl	.	.	.	1
COc1ccccc1N1CCN(S(=O)(=O)CCNC(=O)C2CCCCC2)CC1	11%	-1%	1%	5
SMILES	uPA generation	SW480 rereplic	MCF10A rerep	Giardia kill
COc1ccc(NC(=S)NC(=O)/C=C/c2ccco2)cc1	-12%	13%	?	-7
ClC(Cl)(c1nnnn1-c1ccccc1)c1nnnn1-c1ccccc1	-10%	13µM*	?	16
Cc1cccc(N2C(=O)c3ccccc3C2=O)n1	-4%	-4%	-6%	8
C=CC(=O)Oc1ccc(N2Cc3ccccc3C2=O)cc1	5µM*	12µM*	?	-13
CC(C)N(C(=O)Nc1ccc2nsnc2c1)C(C)C	?	?	16µM*	1
Cc1ccc(C)c2c1NC(C(=O)O)C1CC=CC21 (configuration not stated)	.	.	.	-30
COc1ccc(-c2cc(=O)c3c(OC)c(OC)c(OC)c(OC)c3o2)cc1OC	-9%	-81%	?	9
Cc1ccc(/C=[N+](\[O-])c2ccc(N(C)C)cc2)c2nsnc12	-16%	?	11µM*	7
Cc1c(C(=O)Nc2cccc(Cl)c2)oc2ccc(S(=O)(=O)N3CCC4(CC3)OCCO4)cc12	.	3.7µM*	5.8µM*	-23
COc1cc(/C=C/C(C)=O)cc(OC)c1OC	-12%	-7%	?	5
Cc1c(Cl)c([N+](=O)[O-])nn1Cc1ccc(C(=O)Nc2ccc(Cl)cn2)o1	0%	1%	?	-21
Cc1ccc(Cl)c(OCC(=O)Nc2ccccc2N2CCCCC2)c1	9%	3.7µM*	?	6
Cc1cc(N/N=C/c2ccc(O)cc2O)nc(-n2nc(C)cc2C)n1	-2%	?	5.2µM*	13
COc1cc(C(=O)NC2CCCc3c2cnn3-c2ccccc2F)cc(OC)c1OC (configuration not stated)	-8%	-10%	8%	16
Fc1ccc2cc(-c3ccsc3)ncc2c1	-13%	-2%	-7%	?
N#C/C(=C/c1ccc(N2CCOCC2)o1)c1ccc(Br)cc1	-11%	5.8µM*	5.8µM*	10
Cc1c(C(=O)NNC(=O)c2csc(N3CCOCC3)n2)oc2ccccc12	-28%	1%	15µM*	-11
COc1ccc(C(=O)N2CCN(c3cccc(Cl)c3)CC2)cc1	-1%	-1%	-1%	-18
CCOC(=O)c1cnc(SCC(=O)Nc2cc(OC)cc(OC)c2)nc1N	.	0%	13%	-15
Cc1onc(-c2ccccc2Cl)c1C(=O)Nc1nnc(C2CCCCC2)s1	.	.	.	5
O=C1[C@@H]2C[C@@H]3C[C@H]1C[C@@](O)(C3)C2	.	2%	4%	.
Cc1cc(=O)c2c(o1)C(=O)c1occc1C2=O	0%	?	?	-4

Screening data deposited in PubChem by National Center for Advancing Translational Sciences (NCATS).
